The full ranking holds about 8,300 sequences; the median of “log2 fold change of degron read counts, EGFP-low vs EGFP+ sorted cells (limma voom), compound-induced degradation” is about -1.1, and the highest 2% start at about 3.2. Many of the other results were omitted from the sample, so the highest values are more common in it than they were.
T1: CRBN, Q96SW2
T1 chain: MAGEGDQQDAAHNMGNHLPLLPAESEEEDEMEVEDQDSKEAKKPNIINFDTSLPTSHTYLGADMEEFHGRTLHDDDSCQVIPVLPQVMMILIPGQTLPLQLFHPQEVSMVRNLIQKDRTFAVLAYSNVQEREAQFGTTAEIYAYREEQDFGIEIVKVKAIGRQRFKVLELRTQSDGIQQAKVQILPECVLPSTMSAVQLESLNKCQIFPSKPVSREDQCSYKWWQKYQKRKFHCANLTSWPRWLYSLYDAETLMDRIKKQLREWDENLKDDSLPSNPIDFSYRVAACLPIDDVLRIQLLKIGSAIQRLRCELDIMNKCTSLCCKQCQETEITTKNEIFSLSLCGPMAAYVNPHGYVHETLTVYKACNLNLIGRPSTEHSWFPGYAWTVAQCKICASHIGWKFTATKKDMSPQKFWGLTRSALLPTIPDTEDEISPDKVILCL


Molecular target: T1, CRBN, Q96SW2
Assay: log2 fold change of degron read counts, EGFP-low vs EGFP+ sorted cells (limma voom), compound-induced degradation; higher = more compound-induced degradation of the degron-EGFP fusion; degrons are variants of IKZF1/3 zinc finger 2; compound dose not given here
Details: Jurkat, 18 h
[1] = compound: compound 19 (5-tert-butyl-thalidomide)
[2] = compound: compound 22 (5-morpholino-thalidomide)
[3] = compound: compound 33 (diphenyl IMiD analogue)
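Note: pooled lentiviral library of zinc finger degron-EGFP fusions in mCherry-positive Jurkat cells, FACS-sorted after compound exposure, with degron abundance counted by next-generation sequencing.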

Sequence | log2 fold change of degron read counts [1] | log2 fold change of degron read counts [2] | log2 fold change of degron read counts [3] | log2 fold change of degron read counts (compound: thalidomide)
FHCDQCGAPFTQKGNLLRHIKL [46F_47H_49D_50Q_52G_53A_54P_55F_67L_, Q9UKT9] | -0.672 | -1.82 | -1.8 | -2.97
FKCSVCGHPFTQKGNLLRHIKL [46F_47K_49S_50V_52G_53H_54P_55F_67L_, Q9UKT9] | -2.15 | -2.09 | -2.23 | -1.7
FYCPICGHMFTQKGNLLRHIKL [46F_47Y_49P_50I_52G_53H_54M_55F_67L_, Q9UKT9] | -1.06 | -1.25 | -0.462 | -1.34
FECDVCGAMFTQKGNLLRHIKL [46F_47E_49D_50V_52G_53A_54M_55F_67L_, Q9UKT9] | -2.71 | -3.65 | -2.05 | -1.53
FWCEQCGANFTQKGNLLRHIKL [46F_47W_49E_50Q_52G_53A_54N_55F_67L_, Q9UKT9] | 0.0998 | 2.8 | -0.0431 | -0.721
FYCNVCGAVFTQKGNLLRHIKL [46F_47Y_49N_50V_52G_53A_54V_55F_67L_, Q9UKT9] | -0.0367 | 1.2 | 0.445 | -1.56
FICNVCGAVFTQKGNLLRHIKL [46F_47I_49N_50V_52G_53A_54V_55F_67L_, Q9UKT9] | -2.28 | -1.69 | 0.455 | -0.566
FQCNVCGAVFTQKGNLLRHIKL [46F_47Q_49N_50V_52G_53A_54V_55F_67L_, Q9UKT9] | -1.74 | 1.21 | 1.22 | 3.41
FCCPVCGAQFTQKGNLLRHIKL [46F_47C_49P_50V_52G_53A_54Q_55F_67L_, Q9UKT9] | 2.69 | 2.25 | 2.84 | 2.3
FYCPVCGAQFTQKGNLLRHIKL [46F_47Y_49P_50V_52G_53A_54Q_55F_67L_, Q9UKT9] | 2.88 | 3.65 | 2.38 | 1.69
FWCPQCGAQFTQKGNLLRHIKL [46F_47W_49P_50Q_52G_53A_54Q_55F_67L_, Q9UKT9] | 0.804 | 3.54 | 1.31 | 0.158
FMCPVCGAQFTQKGNLLRHIKL [46F_47M_49P_50V_52G_53A_54Q_55F_67L_, Q9UKT9] | -0.258 | 1.27 | 2.9 | 1.78
FACPQCGAQFTQKGNLLRHIKL [46F_47A_49P_50Q_52G_53A_54Q_55F_67L_, Q9UKT9] | 0.495 | -1.5 | -0.396 | -1.08
FWCPVCGAQFTQKGNLLRHIKL [46F_47W_49P_50V_52G_53A_54Q_55F_67L_, Q9UKT9] | 2.98 | 3.92 | 2.63 | 2.09
FRCPVCGAQFTQKGNLLRHIKL [46F_47R_49P_50V_52G_53A_54Q_55F_67L_, Q9UKT9] | -0.139 | 0.391 | 0.974 | 1.28
FSCPVCGAQFTQKGNLLRHIKL [46F_47S_49P_50V_52G_53A_54Q_55F_67L_, Q9UKT9] | 2.24 | 2.08 | 1.65 | 1.45
FVCPQCGAQFTQKGNLLRHIKL [46F_47V_49P_50Q_52G_53A_54Q_55F_67L_, Q9UKT9] | -1.74 | 0.725 | 1.72 | 1.08
FVCPVCGAQFTQKGNLLRHIKL [46F_47V_49P_50V_52G_53A_54Q_55F_67L_, Q9UKT9] | -0.526 | 2.62 | 2.83 | 2.98
FFCPVCGAQFTQKGNLLRHIKL [46F_47F_49P_50V_52G_53A_54Q_55F_67L_, Q9UKT9] | 3.11 | 3.47 | 2.43 | 1.92
FLCPVCGAQFTQKGNLLRHIKL [46F_47L_49P_50V_52G_53A_54Q_55F_67L_, Q9UKT9] | 0.29 | -0.0233 | 1.82 | 1.61
FRCPQCGARFTQKGNLLRHIKL [46F_47R_49P_50Q_52G_53A_54R_55F_67L_, Q9UKT9] | -2.3 | -2.09 | -1.12 | -1.27
FLCPQCGAKFTQKGNLLRHIKL [46F_47L_49P_50Q_52G_53A_54K_55F_67L_, Q9UKT9] | -2.44 | -2.82 | -1.39 | -0.831
FKCEVCGAQFTQKGNLLRHIKL [46F_47K_49E_50V_52G_53A_54Q_55F_67L_, Q9UKT9] | -0.0625 | -2.24 | -2.07 | -0.411
FFCEICGRAFTQKGNLLRHIKL [46F_47F_49E_50I_52G_53R_54A_55F_67L_, Q9UKT9] | 0.601 | -0.248 | 0.402 | -1.11
FKCEICGHPFTQKGNLLRHIKL [46F_47K_49E_50I_52G_53H_54P_55F_67L_, Q9UKT9] | -2.59 | -2.5 | -2.61 | -0.946
FKCPICGRFFTQKGNLLRHIKL [46F_47K_49P_50I_52G_53R_54F_55F_67L_, Q9UKT9] | -1.81 | -1.89 | -2.21 | -1.32
FRCDICGANFTQKGNLLRHIKL [46F_47R_49D_50I_52G_53A_54N_55F_67L_, Q9UKT9] | -1.48 | -1.55 | 0.418 | -0.326
FDCNVCGAYFTQKGNLLRHIKL [46F_47D_49N_50V_52G_53A_54Y_55F_67L_, Q9UKT9] | -1.56 | -2.08 | -0.374 | -0.686

Reference: the supplement of paper PMC12645437, “Orthogonal IMiD-Degron Pairs Induce Selective Protein Degradation in Cells” (ACS Chemical Biology, 2025)
